± gives the standard deviation.
What was measured:
Details in all cases: modulator concentration 10 µM
[1] = test system: RAW-Dual (murine macrophage reporter line); test: NF-kB reporter (SEAP) activity fold change vs agonist alone; higher = enhanced NF-kB activity
Method in brief: (§1)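 In 384-well plates holding 50 000 RAW-Dual murine macrophage reporter cells per well, compound at 10 μM final was pre-incubated for 1 hour at 37 °C, after which a PRR agonist was added overnight. Supernatant SEAP read with QUANTI-Blue at 620 nm absorbance reported NF-κB, and Lucia luciferase read with QUANTI-Luc luminescence reported IRF. Fold change values come from dividing each reporter signal by the mean of agonist-only control wells on the same plate, averaged over replicate plates with propagated errors.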

[2] = test system: RAW-Dual (murine macrophage reporter line); test: IRF reporter (Lucia luciferase) activity fold change vs agonist alone; higher = enhanced IRF activity
Method in brief: as §1

[3] = test system: RAW-Dual (murine macrophage reporter line); test: viability score (confluency relative to resting cells, overnight) (fraction); higher = more viable, active = viable (0.7 or more)
Method in brief: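 In 384-well plates, RAW-Dual macrophages received compound at a final 10 μM overnight. Two confluency masks were then made with IncuCyte software from IncuCyte images of all imaged wells. The viability score is defined as confluency relative to resting cells. Passing the cutoff required both masks to lie above 70% of resting cells.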

[4] = agonist: CpG ODN 1826 0.5 ug/mL

| Structure (SMILES) | NF-kB reporter [1, 4] | NF-kB reporter ([1]; agonist: LPS 0.1 ug/mL) | NF-kB reporter ([1]; agonist: MPLA […]) | IRF reporter ([2]; agonist: 3'3'-cGAMP 10 ug/mL) | IRF reporter ([2]; agonist: LPS 0.1 ug/mL) | IRF reporter ([2]; agonist: MPLA […]) | viability score [3] |
| --- | --- | --- | --- | --- | --- | --- | --- |
| c1ccc(CCn2c3ccccc3c3nnc(SCCN4CCCCC4)nc32)cc1 | 0.232 ± 0.018 | 1.05 ± 0.061 | 1.02 ± 0.061 | 0.81 ± 0.075 | 1.57 ± 0.17 | 1.57 ± 0.11 | 1.01 (active) |
| NCC(=O)O | 0.965 ± 0.073 | 0.999 ± 0.064 | 0.96 ± 0.021 | 0.912 ± 0.068 | 1.02 ± 0.12 | 1.23 ± 0.21 | 1 (active) |
| CCC(NC(C)C)C(O)c1ccc(O)c(O)c1 (stereo not given) [Prestw-749] | 2.04 ± 0.12 | 1.13 ± 0.092 | 1.34 ± 0.13 | 0.988 ± 0.039 | 0.96 ± 0.051 | 1.08 ± 0.25 | 0.997 (active) |
| CCOC(=O)c1ccc(N2C(=O)CC(N3CCN(c4ccc([N+](=O)[O-])cc4)CC3)C2=O)cc1 (stereo not given) | 0.813 ± 0.072 | 1.08 ± 0.066 | 0.928 ± 0.071 | 1.06 ± 0.039 | 1.64 ± 0.13 | 1.47 ± 0.13 | 0.997 (active) |
| Cl.Fc1ccc([C@@H]2CCNC[C@H]2COc2ccc3c(c2)OCO3)cc1 | 0.575 ± 0.05 | 1 ± 0.051 | 1.23 ± 0.069 | 1.11 ± 0.072 | 1.05 ± 0.055 | 1.04 ± 0.2 | 0.253 (inactive) |
| COc1cc2c(Nc3ccc(Br)cc3F)ncnc2cc1OCC1CCN(C)CC1 | 0.825 ± 0.04 | 1.01 ± 0.11 | 1.11 ± 0.094 | 0.975 ± 0.048 | 1.11 ± 0.17 | 1.29 ± 0.35 | 0.91 (active) |
| COC(=O)N[C@H](C(=O)N1CCC[C@H]1c1ncc(-c2ccc(-c3ccc(-c4cnc([C@@H]5CCCN5C(=O)[C@@H](NC(=O)OC)C(C)C)[nH]4)cc3)cc2)[nH]1)C(C)C | 0.724 ± 0.098 | 1.17 ± 0.46 | 1.22 ± 0.074 | 0.757 ± 0.12 | 1.52 ± 0.3 | 4.38 ± 1.3 | 0.987 (active) |
| COc1ccc(CNc2oc(-c3ccc(COc4ccccc4C)o3)nc2C#N)cc1 | 1.48 ± 0.11 | 1.31 ± 0.074 | 2.3 ± 0.054 | 1.3 ± 0.073 | 0.887 ± 0.1 | 1.34 ± 0.32 | 0.934 (active) |
| CC1Cc2ccccc2N1C(=O)c1cc2n(n1)CCCO2 (stereo not given) | 0.962 ± 0.076 | 0.949 ± 0.06 | 1.09 ± 0.12 | 0.903 ± 0.054 | 1.39 ± 0.082 | 1.44 ± 0.15 | 0.985 (active) |
| COc1cc2c(cc1OC)C1C(=O)c3ccc4c(c3OC1CO2)CCC(C)(C)O4 (stereo not given) | 0.91 ± 0.073 | 1.02 ± 0.075 | 1.67 ± 0.16 | 0.824 ± 0.026 | 1.52 ± 0.24 | 1.75 ± 0.36 | 1.02 (active) |
| CC(=O)N=C1NC(=O)C(=Cc2ccc(C)o2)S1 | 0.92 ± 0.088 | 0.847 ± 0.067 | 0.965 ± 0.026 | 0.817 ± 0.065 | 0.895 ± 0.082 | 0.823 ± 0.083 | 0.995 (active) |
| Cc1ccc(S(=O)(=O)n2nnc3ccccc32)cc1C | 1.07 ± 0.11 | 1.04 ± 0.092 | 0.991 ± 0.034 | 0.928 ± 0.059 | 0.982 ± 0.14 | 1 ± 0.23 | 1 (active) |
| O=C(NCC1CCN(C(=O)c2ccncc2)CC1)c1ccc(Oc2ccccc2)cc1 | 0.988 ± 0.058 | 0.954 ± 0.096 | 0.893 ± 0.026 | 0.873 ± 0.066 | 0.882 ± 0.057 | 0.932 ± 0.12 | 0.997 (active) |
| COCCOC(=O)C1=C(C)NC(=O)NC1c1cc(OC)c(OC)c(OC)c1 (stereo not given) | 0.937 ± 0.064 | 1.02 ± 0.062 | 0.913 ± 0.069 | 0.956 ± 0.032 | 1.2 ± 0.15 | 1.08 ± 0.14 | 0.995 (active) |
| Cc1cc2c(cc1S(N)(=O)=O)S(=O)(=O)CCC2 | 1.02 ± 0.094 | 1.03 ± 0.085 | 0.997 ± 0.022 | 1 ± 0.11 | 0.95 ± 0.044 | 0.891 ± 0.14 | 1 (active) |
| CCS(=O)(=O)c1ccc(-c2ccc(NC(=O)c3cccc(OC)c3OC)cc2)nn1 | 0.914 ± 0.059 | 0.977 ± 0.1 | 1.01 ± 0.1 | 1.05 ± 0.053 | 1.2 ± 0.26 | 1.36 ± 0.4 | 0.955 (active) |
| CCCC(=O)Nc1ccc(N2CCCCC2)cc1 | 0.833 ± 0.067 | 0.901 ± 0.046 | 0.979 ± 0.09 | 0.895 ± 0.043 | 1.48 ± 0.1 | 1.65 ± 0.17 | 0.985 (active) |
| CCC(C(=O)NCc1ccnc(-c2ccncc2)c1)c1ccccc1 (stereo not given) | 1.27 ± 0.09 | 1.1 ± 0.084 | 1.12 ± 0.03 | 0.574 ± 0.029 | 0.654 ± 0.086 | 0.545 ± 0.12 | 0.994 (active) |
| Cc1cc(C(=O)Nc2nnc(-c3ccc(F)cc3)o2)n(C)n1 | 0.915 ± 0.1 | 0.985 ± 0.084 | 1.1 ± 0.064 | 0.929 ± 0.059 | 1.18 ± 0.24 | 1.22 ± 0.5 | 0.873 (active) |
| Cc1ccc2oc(-c3cccc(NC(=O)C(C)C)c3C)nc2c1 | 0.792 ± 0.062 | 0.908 ± 0.068 | 0.972 ± 0.094 | 0.848 ± 0.04 | 1.16 ± 0.068 | 1.33 ± 0.13 | 1.01 (active) |
| CCc1nc2ccc(C(=O)NC3CCC(n4cccn4)CC3)cc2s1 (stereo not given) | 1.02 ± 0.098 | 1.04 ± 0.082 | 1.03 ± 0.054 | 0.959 ± 0.047 | 0.964 ± 0.045 | 0.925 ± 0.14 | 1 (active) |
| NC(=O)CC[C@@H](N)C(=O)O | 1.16 ± 0.31 | 1.05 ± 0.059 | 0.953 ± 0.068 | 0.946 ± 0.046 | 1.37 ± 0.2 | 1.23 ± 0.17 | 1.01 (active) |
| CC1(C)Cc2cccc(OCC(=O)NCc3ccccn3)c2O1 | 0.948 ± 0.064 | 1 ± 0.1 | 0.986 ± 0.045 | 0.896 ± 0.034 | 1.02 ± 0.048 | 0.906 ± 0.087 | 0.996 (active) |
| O=C(Cn1cnc(-c2ccc(Cl)cc2)cc1=O)N1CCOCC1 | 1.07 ± 0.29 | 0.924 ± 0.047 | 0.925 ± 0.07 | 0.933 ± 0.032 | 1.09 ± 0.17 | 1.09 ± 0.21 | 1 (active) |
| CC1=C(C(N)=O)C(c2cccs2)NC(=O)N1 (stereo not given) | 0.974 ± 0.086 | 1.03 ± 0.12 | 0.944 ± 0.034 | 1.01 ± 0.15 | 0.963 ± 0.045 | 0.942 ± 0.063 | 0.999 (active) |

Source: the supplement of paper PMC10646978
